# NALP1 inh – inhibitors of NALP1 inflammasome in yeast; S. cerevisiae NALP1/ASC/caspase-1 growth, X-gal OD620, 72 h; inhibition, % at 10 µM; 280,000 compounds, 0.61% hits; AID 2071; in the data active = inhibition mostly above about 24%, no sharp cut-off; inactive = mostly below about 32%
# UBC13 polyUb – blocks human UBC13 polyubiquitin chain formation; P61088; TR-FRET; inhibition, % at 20 µM; 330,000 compounds, 0.47% hits; in the data active = inhibition above about 45%, passing the limit was not always enough; inconclusive = no clear call, values can overlap the other calls
# Target sequence (P61088 whole entry, looked up): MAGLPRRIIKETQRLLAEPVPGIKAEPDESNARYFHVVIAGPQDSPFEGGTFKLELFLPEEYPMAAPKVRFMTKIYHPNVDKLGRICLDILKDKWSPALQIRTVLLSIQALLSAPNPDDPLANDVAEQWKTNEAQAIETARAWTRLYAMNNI
# CR mimetic SO – caloric restriction mimetics inhibiting age-related superoxide in yeast. S. cerevisiae aged cells, superoxide DHE fluorescence; hits give low values. superoxide response (% of plate mean), % at 10 µM. 330,000 compounds, 0.18% hits. AID 2690;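 active = superoxide response under a set limit, about three screen SD below normal, cut at about 65% in these data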;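 note: yeast aged for seven days with compound at 30 °C before DHE staining; 100% = average MFI of all compound-treated wells on the plate with controls excluded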
# NR3A LBD binder – NR3A (human) ligand-binding domain modulation; NR3A LBD differential scanning fluorimetry, Tm shift; 0% = protein alone, 100% = glycine-bound protein; Tm shift relative to glycine control, % at 25 µM; 340,000 compounds, 2.5% hits; AID 1259313;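 active = melting temperature shift of at least 10% of the positive control shift, at one fixed dose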
# dFosB act-1 – enhances mouse delta FosB homodimer DNA binding | P13346 | purified delta FosB, TAMRA-CDK5 oligo fluorescence polarization; percent of positive-control signal above neutral wells | activation, % at 25 µM | 340,000 compounds, 0.99% hits;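 active = mean activation above about 17%, with every replicate also reaching it, limit read from the data, passing the limit was not always enough; inconclusive = only one of the two conditions met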
# Target sequence (P13346 whole entry, looked up): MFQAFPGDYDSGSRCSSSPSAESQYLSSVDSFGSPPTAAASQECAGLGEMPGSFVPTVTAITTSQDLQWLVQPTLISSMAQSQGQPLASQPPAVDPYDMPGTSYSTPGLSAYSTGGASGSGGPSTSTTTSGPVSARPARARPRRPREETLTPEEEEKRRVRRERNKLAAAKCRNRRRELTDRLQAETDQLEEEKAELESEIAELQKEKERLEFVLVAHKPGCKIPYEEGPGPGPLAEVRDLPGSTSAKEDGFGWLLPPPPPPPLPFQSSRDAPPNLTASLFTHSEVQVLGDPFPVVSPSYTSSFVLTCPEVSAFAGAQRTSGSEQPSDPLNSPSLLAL
# dFosB act-2 – activators of mouse delta FosB homodimer DNA binding; purified delta FosB, TAMRA-CDK5 oligo fluorescence polarization; normalised: neutral wells 0, positive control 100; AID 588690; 2,400 tested, under 10 active; activation, % at 24.9 µM; shares compounds with dFosB act-1;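 active = highest replicate activation at or above 34% and every replicate reaching that threshold; inconclusive = meets only one of the two criteria; inactive = meets neither criterion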;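 note: higher polarization means more probe DNA bound by delta FosB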
# Starred values were filed as active, the others as inactive; ? = inconclusive; / = no result given. Most compounds without a hit are left out; they make up all but 4.3% or so of the library.
SMILES,NALP1 inh,UBC13 polyUb,CR mimetic SO,NR3A LBD binder,dFosB act-1,dFosB act-2
Cc1ccc(C(=O)NNC(=O)COC(=O)COc2ccccc2C#N)cc1,/,5,113,-2,-8,/
COc1ccc(CCNC(=O)Cn2c(=O)[nH]c3ccsc3c2=O)cc1OC,-2,10,84,-1,0,/
CCc1ccc2nc(N(CCCN(C)C)C(=O)c3ccc(S(=O)(=O)N4CCCc5ccccc54)cc3)sc2c1,9,33,94,-2,23*,7
O=C(CCC(=O)Nc1ccccc1)NNC(=O)C(c1ccccc1)c1ccccc1,17,-9,93,-2,42*,1
Cn1cc(Cl)c(C(=O)Nc2nc3ccc(Cl)cc3s2)n1,26,-2,92,-3,24*,-2
Oc1ccc(Br)cc1-c1cc(-c2ccc(Cl)cc2)n[nH]1,-34,5,127,42*,28*,-1
Cc1ccc(-n2c(SCC(=O)NCc3ccco3)nc3sc(C)c(C)c3c2=O)cc1,-46,-9,100,3,31*,2
COc1ccccc1CNCc1cc(Br)ccc1OC,12,8,98,-1,-8,/
Cc1ccc(S(=O)(=O)Nc2cccc(-c3ccc4nncn4n3)c2)cc1,/,-9,100,-4,20*,-1
O=C(CNC(=O)c1ccc(Cl)cc1Cl)OCC(=O)N1CCCC1=O,/,1,98,3,-1,/
CCC(=O)Nc1ccc(C(=O)CSc2nnc(-c3ccc(NS(=O)(=O)CC)cc3)o2)cc1OC,/,-3,106,-1,20*,0
COc1ccccc1Cn1c(=S)[nH]c2cc(C(=O)NCc3cccnc3)ccc2c1=O,2,1,129,-11,8,/
CCCCCOC(=O)CC(C(=O)OCCCCC)N1CCCCC1 (configuration not stated),20,2,96,2,-4,/
CCCCNC(=S)N/N=C/c1ccc(OCC(=O)Nc2c(C)cc(C)cc2C)c(OC)c1,10,-29,90,-27,22*,-1
CCc1nccn1CCC(=O)N1CCCC(N2CCN(c3cccc(Cl)c3)CC2)C1 (configuration not stated),10,-5,101,0,4,/
O=C(Nc1ccccc1)c1cccc(C(=O)Nc2ccccc2)n1,19,-8,106,4,11,/
Cc1cc(C)c(C(=O)N2CCCC(Nc3ccc(C)c(C)c3)C2)o1 (configuration not stated),-1,-1,109,2,-9,/
CN1CCc2c(n(CC(O)CNCc3ccccc3)c3ccccc23)C1=O (configuration not stated),10,-3,132,-1,-1,/
COc1ccc(Cn2c(=O)[nH]c3cc(C(=O)N4CCN(c5ccccc5F)CC4)ccc3c2=O)cc1,12,-9,109,-6,18*,5
COc1ccc([N+](=O)[O-])cc1Nc1ncnc2ccccc12,-2,0,99,4,38*,2
Cc1c(Cl)cccc1NC(=O)NCc1ccc(F)cc1,-2,0,118,-1,28*,-3
COc1ccc(-c2nn(C)c(=O)c3ccccc23)cc1NC(=O)Cn1nc(-c2ccccc2)c2ccccc2c1=O,3,-3,115,-1,19*,-1
CCC1(C)NC(=O)N(CC(=O)c2cc(C)n(C3CC3)c2C)C1=O (configuration not stated),/,-2,/,2,3,/
CCOc1ccc(NC(=S)N(CCc2c(C)[nH]c3ccccc23)Cc2ccco2)cc1,19,-20,91,-5,-11,/
CCc1nnc(NC(=O)CSc2nc3cc(OC)ccc3cc2C)s1,3,-2,109,-1,-9,/
SMILES,NALP1 inh,UBC13 polyUb,CR mimetic SO,NR3A LBD binder,dFosB act-1,dFosB act-2
N#Cc1ccc(C(=O)NC(=S)N2CCN(C=O)CC2)cc1,/,-11,107,1,2,/
COCCCN(C(=O)C1CCC1)c1c(N)n(Cc2ccccc2)c(=O)[nH]c1=O,/,3,96,0,-2,/
COc1cc(NC(=O)c2ccc(OCc3c(C)noc3C)c(OC)c2)cc(OC)c1,/,12,87,-2,-17,/
CCOC(=O)C1=C(COC(=O)Cc2ccc(Br)cc2)NC(=O)NC1C (configuration not stated),3,2,99,1,3,/
CN(C)CCN(C(=O)c1ccc2ccccc2c1)c1nc2c(F)cc(F)cc2s1,18,12,86,1,36*,7
COc1ccc(-n2c(SCC(=O)N3CCc4ccccc43)nnc2-c2c[nH]c3ccccc23)cc1,38,-36,109,2,49*,3
O=C(Nc1ccc2c(c1)CCC2)c1cc(S(=O)(=O)N2CCN(c3ccccc3)CC2)ccc1Cl,-18,-15,104,-1,24*,3
COc1cccc(/C=N\NC(C)=O)c1OC/C=C/c1ccccc1,12,4,99,1,-7,/
CN(c1ccc(OCC(=O)OCC(=O)c2c(N)n(C)c(=O)n(C)c2=O)cc1)S(=O)(=O)c1ccc2ccccc2c1,6,-6,96,-1,33*,-1
COc1ccc(-n2nnc3c(=O)n(CC(=O)Nc4ccc5c(c4)OCCO5)cnc32)cc1OC,10,7,102,7,49*,1
Cc1ccc(Nc2nc(N)c([N+](=O)[O-])c(NCc3ccccc3)n2)cc1,5,7,106,1,47*,0
O=C(N/N=C/c1ccc(OC(=O)c2ccc(Br)cc2)cc1)c1ccncc1,17,2,90,-1,90*,6
c1ccc(-c2csc(Nc3ccccn3)n2)cc1,18,-7,89,-4,5,/
O=C(CNC(=O)c1cc(S(=O)(=O)N2CCCCC2)ccc1N1CCOCC1)Nc1ccc(F)c(F)c1,/,34,102,0,54*,0
O=C(NC1CC1)C1CCN(C2CCN(C(=O)c3c(F)cccc3Cl)CC2)CC1,1,-4,91,-1,27*,2
Cc1ccc(SCc2c(C(=O)N/N=C/c3ccccc3)nnn2-c2nonc2N)cc1,9,3,92,33*,25*,-1
Cc1ccc(C)c(NC(=O)c2ccccc2NS(=O)(=O)c2cc([N+](=O)[O-])ccc2C)c1,11,-19,111,17*,27*,6
CCN(CC)C(=O)c1[nH]cnc1C(=O)N[C@@H](CC(C)C)C(=O)OCc1ccccc1,14,-8,91,-2,-1,/
CCc1cc2ccc(C)cc2nc1SCC(=O)Nc1c[nH]c(=O)[nH]c1=O,-14,-8,106,-1,22*,6
O=C(NC1CCCCC1)C(c1ccncc1)N(C(=O)c1csnn1)c1ccc(F)cc1 (configuration not stated),5,2,102,2,-1,/
Cc1ccc(Cn2c(SCCN3CCCCC3)nc3c2c(=O)[nH]c(=O)n3C)cc1,14,5,102,0,-5,/

# Screens as filed in PubChem BioAssay.
